Compound activity (PubChem BioAssay)
Pf growth 96h: Primary qHTS for delayed death inhibitors of the malarial parasite plastid, 96 hour incubation | Potency, µM (highest dose often 28.7 µM), for the others: at the top dose activity change, negative = inhibition, most hits filed as inhibitors | 320,000 compounds, 6.9% hits | P. falciparum luciferase reporter growth, 96 h; further: potency means the concentration at half of the fitted maximal effect; on the % scale 0 is the no-effect control and ±100 the full control effect
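Cell-based qHTS: luciferase-tagged P. falciparum in erythrocytes (2% hematocrit, 0.05% parasitemia final) incubated with compounds for 96 hours, 37 C, 5% CO2; luciferase detection reagent then added and luminescence measured.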
CHX counter: Cycloheximide Counterscreen for Small Molecule Inhibitors of Shiga Toxin; 300,000 compounds, 12% hits; cell reporter, cycloheximide protein synthesis inhibition counterscreen; max response, %; AID 2314, 2010; in the data active means max response mostly above about 13%, no sharp cut-off; inactive means mostly below about 14%; further: read at 38.3 µM for the half of the compounds with a filed dose; 0% is about no effect
Pf growth 48h: Primary qHTS for delayed death inhibitors of the malarial parasite plastid, 48 hour incubation; 310,000 compounds, 5.9% hits; P. falciparum luciferase growth in erythrocytes, 48 h; Potency, µM (series often up to 28.7 µM), for the others: at the top dose activity change, negative = inhibition, usual class: inhibitors; further: potency means the concentration at half of the fitted maximal effect; on the % scale 0 is the no-effect control and ±100 the full control effect
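First compound was added to culture medium, then infected red cells at 0.1% parasitemia and 2% hematocrit (final). After incubation at 37 C under 5% CO2, luciferase detection reagent was dispensed and light output recorded.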
Lassa entry inh: qHTS for Inhibitors of binding or entry into cells for Lassa Virus. Potency, µM (doses to about 37.9 µM), without a hit: at the top dose activity change, negative = inhibition, hits mostly inhibitors. Lassa virus pseudotype entry inhibition, cell reporter. 300,000 compounds, 1.2% hits; calls by dose curve; tested in HEK293 cells; further: potency means the concentration at half of the fitted maximal effect; on the % scale 0 is the no-effect control and ±100 the full control effect; nearly all actives have a fitted effect of over 50% in size
MARV entry inh: qHTS for inhibitors of binding or entry into cells for Marburg Virus; Marburg virus pseudotyped entry inhibition, cell reporter; Potency, µM (titrated, usually from 37.8 µM), inactives show top-dose activity change, negative = inhibition, actives largely listed as inhibitors; 300,000 compounds, 1.8% hits; calls by dose curve; tested in HEK293 cells; further: potency means the concentration at half of the fitted maximal effect; on the % scale 0 is the no-effect control and ±100 the full control effect
Shiga toxin inh: A qHTS for Small Molecule Inhibitors of Shiga Toxin. inhibition, % at 38.7 µM. Vero cells, Shiga toxin protein synthesis inhibition reporter. 290,000 compounds, 9.2% hits; in the data active means inhibition mostly above about 28%, no sharp cut-off; inactive means mostly below about 43%; further: 0% is about no effect
* = called active by the depositor; ? = inconclusive; . = not tested or not shown; + = active, no number; [ ] = another dose, or the depositor's remark. In the library only some 19% were active in any assay of this set; here they are far more common. Unless noted, the call rests on the fitted dose curve; in most records, active means well fitted inhibition curve with a large enough effect; inconclusive means small, poorly fitted or top-dose-only effect, or another doubt; inactive means no such curve, though single readings can be large or run the other way.

SMILES	Pf growth 96h	CHX counter	Pf growth 48h	Lassa entry inh	MARV entry inh	Shiga toxin inh
Cc1n[nH]c(=O)nc1NC(C)c1ccccc1 (stereo not given)	30%	-4	.	-13%	?	-4
COc1ccc(N2C(=O)CSC23C(=O)N2c4c(cccc43)C(C)=CC2(C)C)cc1 (stereo not given)	7.4µM*	4	.	?	?	-10
COc1ccc(-n2cc(C(=O)NCc3cccc(OC)c3)c3ccccc3c2=O)cc1	.	.	.	-16%[46.1 µM]	.	.
NC(=O)c1ccccc1NC(=O)CSC1=NCCS1	?	11*	0%	.	.	14
O=C(COC(=O)c1cc(S(=O)(=O)N2CCCC2)ccc1O)NCc1ccccc1	3%	.	9%	5%	?	.
CC1Cc2cc(S(=O)(=O)N3CCCCC3C)ccc2N1C(=O)C1CCC1 (stereo not given)	10µM*	2	?	.	.	-4
O=C(CNc1ccc(Cl)cc1)c1ccc(Br)cc1	?	-1	?	-16%	18%	12
O=C(N/N=C/c1c(O)n(CCC2=CCCCC2)c(=S)[nH]c1=O)c1ccccc1	5%	35*	16%	3%	?	38*
Cc1cc(C)c2oc(C(=O)N(Cc3ccccc3)C3CCS(=O)(=O)C3)cc(=O)c2c1 (stereo not given)	?	-2	-22%	?	?	24
Cc1sc(/N=C/c2ccccc2O)c(C#N)c1C	.	-2	34%	.	0%	-5
O=C1CSC(c2ccccc2)N1CCc1ccccc1 (stereo not given)	235%	2	28%	.	.	.
CC(=O)CSc1ncnc2c1oc1ccccc12	86%	12*	76%	13%	17%	23
Cc1ccccc1-n1c(SCC(=O)N(C)C2CCS(=O)(=O)C2)nc2ccccc2c1=O (stereo not given)	9%	-4	?	9%	18%[46.1 µM]	14
COc1ccc([N+](=O)[O-])cc1N(CC(O)CN1C(=O)NC(C)(C)C1=O)S(=O)(=O)c1ccccc1 (stereo not given)	15µM*	-6	22%	6%[46.1 µM]	-1%[46.1 µM]	-15
COC(=O)c1ccccc1NC(=O)C1CC(=O)N(c2ccc(C)c(C)c2)C1 (stereo not given)	4.1µM*	3	.	-10%	?	-8
Cc1cccc(C)c1NC(=O)CSCc1cccc(CSCC(=O)Nc2c(C)cccc2C)n1	5.2µM*	7	.	1%	-7%	-7
CC(C)c1ccc(NC(=O)C2CCC(CNC(=O)[C@@H]3Cc4ccccc4CN3)CC2)cc1 (stereo not given in full)	-5%	15*	?	5%[46.1 µM]	?	17
C=CCn1c(CC(=O)Nc2ccc(C)cc2C)nnc1SCC(=O)N1CCOCC1	19%	1	16%	?	18%	8
CCOC(=O)c1cc2ccc(OC)cc2oc1=O	66%	18*	12%	4%	27%	66*
CCOC(=O)c1ccccc1-n1c(C)cc(C2N=C(N)Nc3nc4ccccc4n32)c1C (stereo not given)	1.7µM*	1	.	-14%	?	-4
Cc1ccnc(NC(=O)c2ccc(Cl)c(NC(=O)c3ccccc3C)c2)c1	?	16*	50%	.	.	22
COc1ccc(OC)c(NC(=O)CSc2ncnc3c2cnn3-c2ccccc2Cl)c1	-27%	-1	10µM*	?	1.8µM*	4
Cc1ccc(NC(=O)c2ccc(NCC3CCCO3)c([N+](=O)[O-])c2)cc1Cl (stereo not given)	-19%	-4	?	-13%	?	-9
CCn1nc(C)c(/C=N/NC(=S)Nc2ccc(Cl)cc2Cl)c1C	?	11	-16%	-9%	-18%	+
CCOC(=O)C1CCCN(C(=O)CS(=O)(=O)Cc2ccccc2)C1 (stereo not given)	2%	-2	1%	-4%	-5%	12
COc1ccc(NC(=O)c2cc(-c3cccnc3)nc3c(C)c(C)ccc23)c(OC)c1	0.83µM*	-1	?	4%	-20%	-5
COc1ccc(C(=O)N/C(N)=N/c2nc3ccccc3o2)cc1	?	7	42%	-20%	-28%[46.1 µM]	7
CC(=O)C(/C=N/c1cc(-c2ccc(C)cc2)nn1-c1ccccc1)=C(\C)O	0%	56*	92%	?	?	93*
S=c1[nH]c(-c2ccccc2)cn1/N=C/c1cccnc1	8%	8	0%	.	.	-6
